This note sets out measurements from publication PMC7862700, “An all-to-all approach to the identification of sequence-specific readers for epigenetic DNA modifications on cytosine”.

What all share (test): DAPPL (digital affinity profiling via proximity ligation, sequencing); 10 mM Tris-HCl pH 7.5, 50 mM NaCl, 1 mM DTT, 4% glycerol, room temperature, 30 min; GST-TFs on glutathione beads, 16-mer random dsDNA library, 0.1% formaldehyde crosslink after washing; high values mean tight binding
One experiment concerns the target T1, FEV (Homo sapiens, UniProt Q99581 1-238).
T1 sequence: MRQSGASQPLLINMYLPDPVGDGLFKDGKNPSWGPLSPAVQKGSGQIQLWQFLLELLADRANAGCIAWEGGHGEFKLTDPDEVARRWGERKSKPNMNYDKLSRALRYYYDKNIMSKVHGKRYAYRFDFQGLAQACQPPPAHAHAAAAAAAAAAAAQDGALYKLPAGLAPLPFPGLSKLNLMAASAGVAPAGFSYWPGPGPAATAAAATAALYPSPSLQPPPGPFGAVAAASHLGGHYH
The following applies: protein: recombinant; tags: N-terminal GST; dsDNA, one strand shown. Summed up:
(§1)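 Each value of binding signal is a hexamer's read frequency for a factor divided by the same hexamer's frequency in the tag-only sample. Barcoded, bead-captured GST fusions of human transcription factors made in yeast were pooled with that sample and incubated with 200 nmole of a random double-stranded 16-mer DNA library in Tris/NaCl/DTT/glycerol buffer at room temperature for 30 min. Washing, 0.1% formaldehyde crosslinking, proximity ligation, PCR and Illumina NextSeq500 sequencing followed.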

The next experiment has as its target ETV5 (Homo sapiens, UniProt P41161 1-510). The note with it: protein: recombinant; tags: N-terminal GST; dsDNA, one strand shown. Summed up: as §1
Another experiment has as its target HSF1 (Homo sapiens, UniProt Q00613 1-529). The note with it: protein: recombinant; tags: N-terminal GST; chain copies: 3; dsDNA, one strand shown. Summed up: as §1
The target of another experiment is T2, SPIC (Homo sapiens, UniProt Q8N5J4 1-248).
T2 sequence: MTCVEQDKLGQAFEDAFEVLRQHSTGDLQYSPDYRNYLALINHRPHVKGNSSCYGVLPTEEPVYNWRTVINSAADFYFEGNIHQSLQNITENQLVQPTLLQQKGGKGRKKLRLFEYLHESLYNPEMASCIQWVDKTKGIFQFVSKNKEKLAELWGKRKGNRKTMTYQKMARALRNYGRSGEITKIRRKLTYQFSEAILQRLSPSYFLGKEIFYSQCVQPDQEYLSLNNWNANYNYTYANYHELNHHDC
The following applies: protein: recombinant; tags: N-terminal GST; dsDNA, one strand shown. Summed up: as §1

The target in another experiment is ELF4 (Homo sapiens, UniProt Q99607 1-663). The following applies: protein: recombinant; tags: N-terminal GST; dsDNA, one strand shown. Summed up: as §1
Sequence of ELF4 (Q99607 whole entry): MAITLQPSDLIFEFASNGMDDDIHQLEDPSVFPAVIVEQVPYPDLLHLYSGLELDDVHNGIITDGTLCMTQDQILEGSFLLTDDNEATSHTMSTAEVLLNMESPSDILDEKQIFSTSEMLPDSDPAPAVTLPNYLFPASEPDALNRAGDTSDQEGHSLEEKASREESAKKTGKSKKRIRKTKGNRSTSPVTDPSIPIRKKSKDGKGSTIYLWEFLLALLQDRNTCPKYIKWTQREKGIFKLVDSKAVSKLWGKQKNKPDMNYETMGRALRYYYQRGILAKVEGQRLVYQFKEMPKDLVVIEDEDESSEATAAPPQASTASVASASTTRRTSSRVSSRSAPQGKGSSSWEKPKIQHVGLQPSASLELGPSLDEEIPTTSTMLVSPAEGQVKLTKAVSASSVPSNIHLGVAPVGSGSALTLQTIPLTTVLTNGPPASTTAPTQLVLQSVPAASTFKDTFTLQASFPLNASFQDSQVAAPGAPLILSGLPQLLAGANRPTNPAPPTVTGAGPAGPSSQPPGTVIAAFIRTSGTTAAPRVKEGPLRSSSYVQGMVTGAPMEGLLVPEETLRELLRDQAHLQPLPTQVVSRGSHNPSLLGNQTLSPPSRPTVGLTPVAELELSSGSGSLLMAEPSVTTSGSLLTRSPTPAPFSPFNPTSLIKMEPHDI
The next experiment concerns the target T3, ELK4 (Homo sapiens, UniProt P28324-2 1-405).
T3 sequence: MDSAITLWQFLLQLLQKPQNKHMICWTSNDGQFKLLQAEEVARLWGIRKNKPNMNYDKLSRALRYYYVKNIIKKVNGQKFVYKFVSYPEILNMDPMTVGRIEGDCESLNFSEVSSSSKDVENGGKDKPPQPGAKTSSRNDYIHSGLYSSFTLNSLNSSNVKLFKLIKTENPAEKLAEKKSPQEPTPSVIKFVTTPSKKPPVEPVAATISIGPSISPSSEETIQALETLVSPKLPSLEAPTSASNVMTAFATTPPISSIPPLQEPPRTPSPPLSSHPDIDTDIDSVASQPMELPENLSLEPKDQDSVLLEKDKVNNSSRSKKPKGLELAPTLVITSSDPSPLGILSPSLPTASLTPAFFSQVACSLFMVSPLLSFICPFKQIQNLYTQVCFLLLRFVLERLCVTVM
The following applies: protein: recombinant; tags: N-terminal GST; dsDNA, one strand shown. Summed up:
as §1

The target of the next experiment is T4, ETV2 (Homo sapiens, UniProt O00321 1-342).
T4 sequence: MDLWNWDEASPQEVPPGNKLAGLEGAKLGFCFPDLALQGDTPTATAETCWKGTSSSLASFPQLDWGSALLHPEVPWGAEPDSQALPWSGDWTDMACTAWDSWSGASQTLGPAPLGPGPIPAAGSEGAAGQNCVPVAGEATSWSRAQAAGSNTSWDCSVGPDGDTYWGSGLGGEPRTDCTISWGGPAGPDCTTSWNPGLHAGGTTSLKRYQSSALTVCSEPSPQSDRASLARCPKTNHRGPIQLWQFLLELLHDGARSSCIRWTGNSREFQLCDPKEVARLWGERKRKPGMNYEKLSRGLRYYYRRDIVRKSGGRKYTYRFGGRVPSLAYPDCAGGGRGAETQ
The following applies: protein: recombinant; tags: N-terminal GST; dsDNA, one strand shown. Summed up:
as §1

For the next experiment, the target named is T5, ELF3 (Homo sapiens, UniProt P78545 1-371).
T5 sequence: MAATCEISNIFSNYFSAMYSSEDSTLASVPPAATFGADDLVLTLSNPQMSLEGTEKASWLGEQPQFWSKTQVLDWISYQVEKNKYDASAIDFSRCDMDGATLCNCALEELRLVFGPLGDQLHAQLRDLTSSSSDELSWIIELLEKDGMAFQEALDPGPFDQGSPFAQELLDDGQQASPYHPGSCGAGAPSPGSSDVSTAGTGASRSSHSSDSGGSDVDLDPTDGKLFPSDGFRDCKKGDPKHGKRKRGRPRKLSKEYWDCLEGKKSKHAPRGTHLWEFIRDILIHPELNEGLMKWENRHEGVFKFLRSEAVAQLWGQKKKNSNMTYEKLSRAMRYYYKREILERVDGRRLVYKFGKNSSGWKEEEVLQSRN
The note with it: protein: recombinant; tags: N-terminal GST; dsDNA, one strand shown. Summed up: as §1

For another experiment, the target named is CRX (Homo sapiens, UniProt O43186 1-299). The following applies: protein: recombinant; tags: N-terminal GST; dsDNA, one strand shown. Summed up: as §1
Sequence of CRX (O43186 whole entry): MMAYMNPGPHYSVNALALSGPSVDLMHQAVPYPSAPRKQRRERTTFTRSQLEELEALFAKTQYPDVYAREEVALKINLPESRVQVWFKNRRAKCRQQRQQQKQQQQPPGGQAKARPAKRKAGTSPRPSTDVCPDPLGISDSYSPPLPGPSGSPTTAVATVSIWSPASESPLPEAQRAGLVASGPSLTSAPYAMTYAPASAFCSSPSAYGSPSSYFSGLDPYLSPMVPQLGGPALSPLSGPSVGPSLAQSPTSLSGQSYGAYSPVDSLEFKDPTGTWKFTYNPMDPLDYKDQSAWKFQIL
For the next experiment, the target named is ETV1 (Homo sapiens, UniProt P50549 1-477). The following applies: protein: recombinant; tags: N-terminal GST; dsDNA, one strand shown. Summed up:
as §1

In a further experiment the target is T6, ERF (Homo sapiens, UniProt P50548 1-548).
T6 sequence: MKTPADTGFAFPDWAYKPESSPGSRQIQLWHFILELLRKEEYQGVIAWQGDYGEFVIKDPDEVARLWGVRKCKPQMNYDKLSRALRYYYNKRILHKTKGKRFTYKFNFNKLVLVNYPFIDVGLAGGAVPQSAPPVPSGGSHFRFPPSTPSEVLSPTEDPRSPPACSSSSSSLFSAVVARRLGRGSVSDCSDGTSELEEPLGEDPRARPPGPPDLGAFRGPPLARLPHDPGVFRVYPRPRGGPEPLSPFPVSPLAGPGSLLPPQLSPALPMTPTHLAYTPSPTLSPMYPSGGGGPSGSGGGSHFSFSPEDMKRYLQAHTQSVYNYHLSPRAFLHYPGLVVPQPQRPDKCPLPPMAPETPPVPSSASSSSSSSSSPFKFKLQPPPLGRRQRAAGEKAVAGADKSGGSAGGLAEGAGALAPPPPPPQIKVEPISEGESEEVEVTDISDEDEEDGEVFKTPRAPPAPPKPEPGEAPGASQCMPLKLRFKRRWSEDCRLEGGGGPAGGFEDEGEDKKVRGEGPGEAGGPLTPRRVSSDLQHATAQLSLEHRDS
The following applies: protein: recombinant; tags: N-terminal GST; dsDNA, one strand shown. Summed up: as §1

The target in the next experiment is T7, ETV3L (Homo sapiens, UniProt Q6ZN32 1-361).
T7 sequence: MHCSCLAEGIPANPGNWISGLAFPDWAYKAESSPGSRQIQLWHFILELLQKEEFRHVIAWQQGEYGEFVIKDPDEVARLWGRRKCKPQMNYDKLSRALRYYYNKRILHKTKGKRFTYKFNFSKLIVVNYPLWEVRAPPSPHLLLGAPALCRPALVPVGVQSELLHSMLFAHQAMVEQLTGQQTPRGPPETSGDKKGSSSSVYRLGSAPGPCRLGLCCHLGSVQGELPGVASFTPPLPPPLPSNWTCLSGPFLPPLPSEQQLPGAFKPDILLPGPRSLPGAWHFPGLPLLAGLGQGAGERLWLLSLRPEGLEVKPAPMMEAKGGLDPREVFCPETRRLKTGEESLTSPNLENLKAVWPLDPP
The note with it: protein: recombinant; tags: N-terminal GST; dsDNA, one strand shown. Summed up: as §1

A further experiment deals with T8, ETS2 (Homo sapiens, UniProt P15036 1-469).
T8 sequence: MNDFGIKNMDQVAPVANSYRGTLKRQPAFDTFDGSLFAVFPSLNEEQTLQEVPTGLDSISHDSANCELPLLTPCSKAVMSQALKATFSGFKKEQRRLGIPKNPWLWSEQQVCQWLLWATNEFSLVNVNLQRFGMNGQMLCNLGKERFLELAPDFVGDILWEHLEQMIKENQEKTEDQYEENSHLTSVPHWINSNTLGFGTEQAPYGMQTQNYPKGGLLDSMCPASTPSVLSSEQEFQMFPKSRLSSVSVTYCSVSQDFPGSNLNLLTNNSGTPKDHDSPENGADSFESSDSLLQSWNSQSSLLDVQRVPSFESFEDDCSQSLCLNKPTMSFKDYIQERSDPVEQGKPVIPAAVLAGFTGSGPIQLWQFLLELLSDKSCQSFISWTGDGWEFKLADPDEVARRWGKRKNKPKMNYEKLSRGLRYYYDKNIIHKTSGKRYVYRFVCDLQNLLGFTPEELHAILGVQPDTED
The note with it: protein: recombinant; tags: N-terminal GST; dsDNA, one strand shown. Summed up: as §1

A further experiment concerns the target T9, SPDEF (Homo sapiens, UniProt O95238 1-335).
T9 sequence: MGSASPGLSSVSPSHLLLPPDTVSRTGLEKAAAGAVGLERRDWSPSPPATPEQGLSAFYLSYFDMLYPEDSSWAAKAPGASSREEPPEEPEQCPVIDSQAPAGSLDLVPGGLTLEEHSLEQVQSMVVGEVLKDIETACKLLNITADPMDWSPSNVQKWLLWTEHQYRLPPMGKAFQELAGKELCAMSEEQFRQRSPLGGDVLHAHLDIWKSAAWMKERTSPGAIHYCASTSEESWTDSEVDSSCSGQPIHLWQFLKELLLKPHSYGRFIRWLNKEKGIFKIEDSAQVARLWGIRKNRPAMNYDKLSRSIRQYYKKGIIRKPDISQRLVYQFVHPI
The note with it: protein: recombinant; tags: N-terminal GST; dsDNA, one strand shown. Summed up: as §1

The target in another experiment is T10, ETV7 (Homo sapiens, UniProt Q9Y603 1-341).
T10 sequence: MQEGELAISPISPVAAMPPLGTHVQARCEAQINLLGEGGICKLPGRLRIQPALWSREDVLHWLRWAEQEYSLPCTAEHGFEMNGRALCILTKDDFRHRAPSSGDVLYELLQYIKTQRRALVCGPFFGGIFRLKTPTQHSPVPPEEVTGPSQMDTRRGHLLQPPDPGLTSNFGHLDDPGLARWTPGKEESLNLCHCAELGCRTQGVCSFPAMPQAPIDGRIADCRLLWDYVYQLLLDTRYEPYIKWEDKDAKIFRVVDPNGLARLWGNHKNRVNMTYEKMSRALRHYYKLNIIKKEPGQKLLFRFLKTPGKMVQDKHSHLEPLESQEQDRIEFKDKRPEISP
The following applies: protein: recombinant; tags: N-terminal GST; dsDNA, one strand shown. Summed up:
as §1

For a further experiment, the target named is T11, ELF5 (Homo sapiens, UniProt Q9UKW6-2 1-255).
T11 sequence: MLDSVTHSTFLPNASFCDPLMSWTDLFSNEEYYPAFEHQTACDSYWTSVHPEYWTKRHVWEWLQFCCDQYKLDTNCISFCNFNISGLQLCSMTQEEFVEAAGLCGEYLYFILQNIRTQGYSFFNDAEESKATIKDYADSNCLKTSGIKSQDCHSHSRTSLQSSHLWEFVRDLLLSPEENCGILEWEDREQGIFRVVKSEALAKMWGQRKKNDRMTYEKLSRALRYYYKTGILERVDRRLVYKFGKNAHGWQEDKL
The note with it: protein: recombinant; tags: N-terminal GST; dsDNA, one strand shown. Summed up: as §1

Another experiment addresses T12, ETV3 (Homo sapiens, UniProt P41162-2 1-143).
T12 sequence: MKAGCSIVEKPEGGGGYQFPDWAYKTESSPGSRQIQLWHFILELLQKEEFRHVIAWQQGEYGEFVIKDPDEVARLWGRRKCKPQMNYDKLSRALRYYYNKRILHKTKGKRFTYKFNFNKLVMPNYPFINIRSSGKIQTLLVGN
The following applies: protein: recombinant; tags: N-terminal GST; dsDNA, one strand shown. Summed up: as §1

The target in the next experiment is ETV6 (Homo sapiens, UniProt P41212 1-452). The following applies: protein: recombinant; tags: N-terminal GST; dsDNA, one strand shown. Summed up:
as §1

Sequence of ETV6 (P41212 whole entry): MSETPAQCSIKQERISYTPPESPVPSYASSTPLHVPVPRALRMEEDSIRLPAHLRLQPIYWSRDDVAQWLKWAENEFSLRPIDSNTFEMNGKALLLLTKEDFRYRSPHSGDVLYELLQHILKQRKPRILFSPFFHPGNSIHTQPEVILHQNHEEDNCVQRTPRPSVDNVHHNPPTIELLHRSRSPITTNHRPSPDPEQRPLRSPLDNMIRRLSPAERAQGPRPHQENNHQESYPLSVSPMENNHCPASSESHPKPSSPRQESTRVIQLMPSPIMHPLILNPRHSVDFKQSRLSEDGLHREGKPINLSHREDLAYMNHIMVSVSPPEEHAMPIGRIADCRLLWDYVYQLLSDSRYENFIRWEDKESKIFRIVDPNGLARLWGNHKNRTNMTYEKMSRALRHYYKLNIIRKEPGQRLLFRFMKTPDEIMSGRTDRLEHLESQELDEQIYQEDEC
Sequence of ETV1 (P50549 whole entry): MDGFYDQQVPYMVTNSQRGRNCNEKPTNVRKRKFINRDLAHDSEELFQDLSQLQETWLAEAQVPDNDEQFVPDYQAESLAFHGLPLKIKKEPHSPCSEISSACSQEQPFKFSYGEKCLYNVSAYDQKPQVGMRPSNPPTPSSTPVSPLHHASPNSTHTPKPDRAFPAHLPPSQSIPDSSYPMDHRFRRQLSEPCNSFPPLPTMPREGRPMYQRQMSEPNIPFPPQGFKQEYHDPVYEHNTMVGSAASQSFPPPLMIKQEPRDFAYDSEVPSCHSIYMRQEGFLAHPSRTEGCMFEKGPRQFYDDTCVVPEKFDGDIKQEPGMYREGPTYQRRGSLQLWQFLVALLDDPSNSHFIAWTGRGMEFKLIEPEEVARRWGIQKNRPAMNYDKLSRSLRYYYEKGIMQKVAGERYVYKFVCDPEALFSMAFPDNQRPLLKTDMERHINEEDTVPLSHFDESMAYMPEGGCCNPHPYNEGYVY
Sequence of ETV5 (P41161 whole entry): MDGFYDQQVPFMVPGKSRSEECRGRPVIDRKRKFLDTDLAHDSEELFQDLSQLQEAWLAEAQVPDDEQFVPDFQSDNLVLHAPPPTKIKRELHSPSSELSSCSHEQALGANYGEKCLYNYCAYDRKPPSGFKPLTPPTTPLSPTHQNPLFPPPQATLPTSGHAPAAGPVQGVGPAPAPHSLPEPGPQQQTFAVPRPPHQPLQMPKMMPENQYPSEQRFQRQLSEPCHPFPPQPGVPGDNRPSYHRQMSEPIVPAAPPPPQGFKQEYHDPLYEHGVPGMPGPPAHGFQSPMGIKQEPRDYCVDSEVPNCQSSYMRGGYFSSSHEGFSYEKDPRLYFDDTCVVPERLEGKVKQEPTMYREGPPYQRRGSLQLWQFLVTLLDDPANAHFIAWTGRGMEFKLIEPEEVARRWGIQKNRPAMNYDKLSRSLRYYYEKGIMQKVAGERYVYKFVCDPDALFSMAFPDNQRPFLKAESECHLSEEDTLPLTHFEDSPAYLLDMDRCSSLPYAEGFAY
Sequence of HSF1 (Q00613 whole entry): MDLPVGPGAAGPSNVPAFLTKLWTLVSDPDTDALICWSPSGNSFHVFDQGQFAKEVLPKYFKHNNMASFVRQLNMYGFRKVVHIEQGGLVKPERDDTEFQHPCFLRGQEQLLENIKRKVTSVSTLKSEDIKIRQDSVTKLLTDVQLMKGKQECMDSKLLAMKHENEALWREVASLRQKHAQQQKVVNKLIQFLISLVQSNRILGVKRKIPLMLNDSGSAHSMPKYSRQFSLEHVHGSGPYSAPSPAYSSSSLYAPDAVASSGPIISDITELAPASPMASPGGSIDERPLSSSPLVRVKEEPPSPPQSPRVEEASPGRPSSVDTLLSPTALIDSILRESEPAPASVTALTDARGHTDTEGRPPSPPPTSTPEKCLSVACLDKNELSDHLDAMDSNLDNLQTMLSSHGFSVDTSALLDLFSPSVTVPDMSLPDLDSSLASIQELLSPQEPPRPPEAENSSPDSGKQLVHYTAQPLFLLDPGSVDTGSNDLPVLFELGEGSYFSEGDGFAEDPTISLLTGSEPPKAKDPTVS

Regarding TTCTGA, the binding signal is 1.22 fold enrichment (6-mer frequency, TF over GST control) with FEV; 1.23 fold enrichment (6-mer frequency, TF over GST control) in the experiment with ETV5; 1.48 fold enrichment (6-mer frequency, TF over GST control) with HSF1; 1.03 fold enrichment (6-mer frequency, TF over GST control) in the experiment with SPIC; 1.45 fold enrichment (6-mer frequency, TF over GST control) with ELF4; 1.4 fold enrichment (6-mer frequency, TF over GST control) with ELK4. In addition, the binding signal was 1.23 fold enrichment (6-mer frequency, TF over GST control) in the experiment with ETV2; 1.13 fold enrichment (6-mer frequency, TF over GST control) in the experiment with ELF3; 1.41 fold enrichment (6-mer frequency, TF over GST control) with CRX; 1.27 fold enrichment (6-mer frequency, TF over GST control) with ETV1; 1.16 fold enrichment (6-mer frequency, TF over GST control) in the experiment with ERF; 1.35 fold enrichment (6-mer frequency, TF over GST control) with ETV3L. In addition, the binding signal was 1.43 fold enrichment (6-mer frequency, TF over GST control) in the experiment with ETS2; 1.38 fold enrichment (6-mer frequency, TF over GST control) with SPDEF; 1.19 fold enrichment (6-mer frequency, TF over GST control) in the experiment with ETV7; 1.26 fold enrichment (6-mer frequency, TF over GST control) in the experiment with ELF5; 1.37 fold enrichment (6-mer frequency, TF over GST control) with ETV3; 1.3 fold enrichment (6-mer frequency, TF over GST control) with ETV6.
